The results in this text go back to PubChem BioAssay (EPA / NIEHS).

Values joined by “and” are separate entries in the source; they are usually repeats but may differ in a detail not shown here. Equal values may be shown once. Where a structure was tested more than once in an assay, its records may differ in their call. Active and inactive are the calls of the source. Rule for the calls: active = hit-call score of the fitted dose curve at least 0.9, where 1 is the maximum; inactive = score below 0.9.

Read-out in this assay: Apolipoprotein A-V (APOA5) gene, APOA5 (gene 116519)
Description: LTEA_HepaRG_APOA5: Life Technologies and Expression Analysis (LTEA) Assay for Apolipoprotein A-V (APOA5) gene using HepaRG (AID 2283474). The settings on record: mRNA level, 48 h; actives raise or lower the signal. How it is done:
LTEA_HepaRG is a cell based, multiplexed-readout assay that uses HepaRG, a human liver cell line, with measurements taken at 48 hours after chemical dosing on a 96-well plate.LTEA_HepaRG_APOA5 is one of 102 assay component(s) measured in the LTEA HepaRG cell culture assay. It is a marker of Steatosis.Data from the assay component LTEA_HepaRG_APOA5 was analyzed into 1 endpoint. This assay endpoint, LTEA_HepaRG_APOA5, was analyzed with bidirectional fitting relative to DMSO as the negative control and baseline of activity. Using a type of inducible reporter, measures of mRNA induction for gain or loss-of-signal activity can be used to understand regulation of transcription factor activity. To generalize the intended target to other relatable targets, this assay endpoint is annotated to the apolipoprotein intended target family, where the subfamily is Steatosis.
A total of 1060 chemcials from the ToxCast library were tested in eight-point concentration-response experiments. Cell culture and cytotoxicity assays were conducted at Thermo Fisher Scientific's Custom Services facility (Madison, WI). A single lot of human HepaRG cells (Thermo Fisher Scientific, Frederick, MD) was used for the cell culture experiments. 96-well format collagen type I coated plates of human HepaRG cells were prepared using established methods. Briefly, cryopreserved HepaRG cells were thawed, plated at a density of approximately 100,000 cells/well in HepaRG Thaw, Plate, and General Purpose media (HPRG770, Thermo Fisher Scientific), and incubated for 48 hours. 0.5% DMSO was selected as vehicle control to balance the requisite need of DMSO in HepaRG cultures to maintain differentiation (for example, baseline metabolism, proportions of hepatocytes vs. cholangiocytes), while enabling further hepatic receptor pathway activation (for example, PXR and CAR) in response to chemical exposure. 48 hours after plating, the culture medium was replaced with HepaRG Serum-Free Incudtion Media. Cells were exposed to each test chemical in duplicate and maintained in CO2 incubators for another 48 hours. Chemical plates were thawed to room temperature and 200x concentrations of treatment groups were prepared. 8-point conentration-reponse curves were made with the highest exposure at 100 uM, followed by half-log dilutions, all in 0.5% DMSO. Each test plate contained variouse controls, induction positive controls (1mM phenobarbital), cytotoxicity positive controls ([…] aflatoxin B1), vehicle controls (0.5% DMSO), and total lysis controls (0.5% DMSO). Cell morphology images were taken using an Essen IncuCyte FLR automated microscope, with six 96-well plates imaged in about 24 minutes. Images were captured and exported and JPEG files. Spent culture media was transfered to black-well plates for the LDH assay, and remaining media was sorted at -80 C for later use. Cells were treated with RLT buffer and frozen until shipped for gene expression analysis. Total RNA was isolated from the cell suspension in 75 uL of Buffer RLT (Qiagen, Germantown, MD 20874) by Quintiles/Expression Analysis (Durham, NC) using a custom isolation procedure. Total RNA from each plate well was transferred to a preamplification plate. Fluidigm's 96.96 Dynamic ArrayTM (Fluidigm, Amsterdam, the Netherlands) technology was used for gene expression analyses by quantitative reverse transcription polymerase chain reaction (qRT-PCR, performed by Quintiles/Expression Analysis, Durham, NC)89. Standard TaqManTM Assays (Applied Biosystems/ThermoFisher Scientific, Foster City, CA) were used to assess the expression of 93 genes selected based on their selectivity and sensitivity to important hepatic receptors known to be modulated by environmental chemicals; importance in human hepatocyte functionality; and hepatotoxicity. […]
With `Fc1ccc(Oc2ccnc3cc(Cl)cc(Cl)c23)cc1`, the compound was called inactive. Still for that read-out and setting: for `CCCCOC(=O)c1ccccc1C(=O)OCCCC` the value was “inactive”; for `CCNc1nc(Cl)nc(NCC)n1`, “inactive”. The AC50 is the concentration at which the activity in the assay is half-maximal. Take `OC(c1ccc(Cl)cc1)(c1cncnc1)c1ccccc1Cl` (stereo not given): the AC50 was 72.9 µM (active). With `CCOP(=S)(OCC)SCn1c(=O)oc2cc(Cl)ccc21`, the outcome was inactive. Same read-out and setting: under `CON(C)C(=O)Nc1ccc(Cl)c(Cl)c1` stands “inactive”. In the case of `CC(C)Oc1cc(-n2nc(C(C)(C)C)oc2=O)c(Cl)cc1Cl`, the AC50 was 32.4 µM (active). The same measure, in the same setting: under `CC(C)(C)c1ccc(CSc2cnn(C(C)(C)C)c(=O)c2Cl)cc1` stands 12 µM (active); under `CCCC1COC(Cn2cncn2)(c2ccc(Cl)cc2Cl)O1` (stereo not given), 47.4 µM (active). Turning to `C#CCOS(=O)OC1CCCCC1Oc1ccc(C(C)(C)C)cc1` (stereo not given), the compound was classed as inactive. With `CCCCC(CC)COC(=O)c1ccccc1C(=O)OCC(CC)CCCC` (stereo not given), the compound was called inactive. As to `Cc1ccc(-c2c(Cl)nc(C#N)n2S(=O)(=O)N(C)C)cc1`, the AC50 is 74.2 µM (active).

Consider `COC(=O)C(C)Oc1ccc(Oc2ccc(Cl)cc2Cl)cc1` (stereo not given), for which the compound was called inactive. Take `CS/C(C)=N/OC(=O)N(C)SN(C)C(=O)O/N=C(\C)SC`: the call was inactive. Same read-out and setting: under `CC(Oc1ccc(Cl)cc1Cl)C(=O)O` (stereo not given) stands “inactive”; under `CN(C)C(=S)SSC(=S)N(C)C`, “inactive”.

Regarding `CCc1nn(C)c(C(=O)NCc2ccc(C(C)(C)C)cc2)c1Cl`, the AC50 is 0.5 µM (active).

In the case of `Cc1cc(Cl)ccc1OCC(=O)O`, the compound was called inactive.

`CC1=C(C(=O)Nc2ccccc2)SCCO1`: the AC50 is 50 µM (active). As to `CO/C=C(/C(=O)OC)c1ccccc1Oc1cc(Oc2ccccc2C#N)ncn1`, the AC50 is 91.8 µM (active) and 78 µM (active) and 74.3 µM (active). Regarding `CC(C)C1(C)N=C(c2nc3ccccc3cc2C(=O)O)NC1=O` (stereo not given), the outcome was inactive. On the same count and under the same terms, under `CCCCNC(=O)n1c(NC(=O)OC)nc2ccccc21` stands “inactive”.

In the case of `C=CC1(C)OC(=O)N(c2cc(Cl)cc(Cl)c2)C1=O` (stereo not given), the compound was called inactive.

For `CCNc1nc(Cl)nc(NC(C)C)n1`, the outcome was inactive.

`CCON=C(CC)C1=C(O)CC(c2c(C)cc(C)cc2C)CC1=O` (stereo not given): the compound was called inactive. The same measure, in the same setting: for `COc1nc(NC(C)C)nc(NC(C)C)n1` the value was “inactive”; for `CNC(=O)ON=CC(C)(C)SC`, “inactive”. With `C=CCC1=C(C)C(OC(=O)C2C(C=C(C)C)C2(C)C)CC1=O` (stereo not given), the half-maximal activity concentration (AC50) is 0.000839 µM (active) and the outcome was inactive. `O=C(Nc1ccccc1)Nc1ccnc(Cl)c1`: the AC50 was 71.9 µM (active). In the case of `CCCCNC(=O)OCC#CI`, the outcome was inactive.

On to `CNC(=S)S`, for which the result was inactive. On the same count and under the same terms, for `COc1cnc(OC)n2nc(NS(=O)(=O)c3c(OCC(F)F)cccc3C(F)(F)F)nc12` the value was “inactive”. With `N#CC(CCc1ccc(Cl)cc1)(Cn1cncn1)c1ccccc1` (stereo not given), the AC50 was 50 µM (active). Still for that read-out and setting: under `N#Cc1cc(Br)c(O)c(Br)c1` stands 21.2 µM (active). Consider `O=C(O)c1nc(Cl)ccc1Cl`, for which the result was inactive. On the same count and under the same terms, for `COP(N)(=O)SC` (stereo not given) the value was “inactive”.

Consider `COC(=O)N(OC)c1ccccc1COc1ccn(-c2ccc(Cl)cc2)n1`, for which the concentration at half-maximal activity (AC50) is 3.56 µM (active). Same read-out and setting: under `COc1ccc(C(c2ccc(OC)cc2)C(Cl)(Cl)Cl)cc1` stands 70.9 µM (active).

`C=CCC1=C(C)[C@@H](OC(=O)[C@@H]2[C@@H](C=C(C)C)C2(C)C)CC1=O`: the result was inactive.
